According to PubChem BioAssay AID1159580 (chemical genetic matrix, 2015):
The whole screen tested about 5,500 compounds, of which about 2,000 (36%) were called active. Another 18% or so got no clear call; they are omitted. No stated cut-off is given here; in the data, active means normalized growth mostly below about 0.91 (no sharp cut-off); inconclusive means no clear call, values can overlap the other calls; inactive means mostly above about 0.92. The list shows a part of the results.

Test: chemical genetic growth profiling, strain panel (AID 1159580);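 further: tested at 20 µM; growth read once vehicle control cultures reached saturation at 30 °C; 1 = growth at the plate median or of vehicle wells; lower values mean less growth of the strain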
Conditions: growth OD
[1] = S. cerevisiae deletion strains, locus YDL101C, strain DUN1, hits give low values
[2] = S. cerevisiae deletion strains, locus YHR030C, strain SLT2, hits give low values
[3] = S. cerevisiae deletion strains, locus YHR079C, strain IRE1, hits give low values
[4] = S. cerevisiae deletion strains, locus YJL095W, strain BCK1, hits give low values
[5] = S. cerevisiae deletion strains, locus YJR066W, strain TOR1, hits give low values
[6] = S. cerevisiae deletion strains, locus YLR113W, strain HOG1, hits give low values
[7] = S. cerevisiae deletion strains, locus YNL183C, strain NPR1, hits give low values
[8] = S. cerevisiae deletion strains, locus YOR231W, strain MKK1, hits give low values
[9] = S. cerevisiae deletion strains, locus YPL256C, strain CLN2, hits give low values

Measured: normalized growth

c1ccc(Sc2c(-c3ccccc3)nc3ccccn23)cc1
inactive: [1] 0.929 | S. cerevisiae deletion strains, locus YDR150W, strain NUM1, hits give low values 0.8 | S. cerevisiae deletion strains, locus YHR087W, strain rtc3, hits give low values 0.921 | S. cerevisiae deletion strains, locus YJR043C, strain POL32, hits give low values 0.93 | S. cerevisiae deletion strains, locus YML094W, strain GIM5, hits give low values 0.886 | S. cerevisiae deletion strains, locus YNL153C, strain GIM3, hits give low values 0.931 | S. cerevisiae strains, strain wild type, hits give low values 0.92
active: S. cerevisiae deletion strains, locus YAL013W, strain DEP1, hits give low values 0.895 | S. cerevisiae deletion strains, locus YBR229C, strain ROT2, hits give low values 0.9 | S. cerevisiae deletion strains, locus YCL061C, strain MRC1, hits give low values 0.906 | S. cerevisiae deletion strains, locus YEL061C, strain CIN8, hits give low values 0.869 | S. cerevisiae deletion strains, locus YGR078C, strain PAC10, hits give low values 0.884 | [2] 0.193 | S. cerevisiae deletion strains, locus YJR075W, strain HOC1, hits give low values 0.833 | S. cerevisiae deletion strains, locus YKL190W, strain CNB1, hits give low values 0.79 | S. cerevisiae deletion strains, locus YLR039C, strain RIC1, hits give low values 0.657 | S. cerevisiae deletion strains, locus YLR058C, strain SHM2 (second series), hits give low values 0.899 | S. cerevisiae deletion strains, locus YLR085C, strain ARP6, hits give low values 0.275 | S. cerevisiae deletion strains, locus YLR262C, strain YPT6, hits give low values 0.78 | S. cerevisiae deletion strains, locus YMR219W, strain ESC1, hits give low values 0.897 | S. cerevisiae deletion strains, locus YNL298W, strain CLA4 (second series), hits give low values 0.781 | S. cerevisiae deletion strains, locus YNL322C, strain KRE1, hits give low values 0.915 | S. cerevisiae deletion strains, locus YNR030W, strain Alg12, hits give low values 0.714 | S. cerevisiae deletion strains, locus YPL055C, strain LGE1, hits give low values 0.725 | S. cerevisiae deletion strains, locus YPL241C, strain CIN2, hits give low values 0.692 | S. cerevisiae deletion strains, locus YPR135W, strain CTF4, hits give low values 0.431

COc1ccc(C2CC(c3ccccc3)=Nc3ccccc3S2)cc1OC (stereo not given)
inactive: S. cerevisiae deletion strains, locus YAR019C, strain CDC15, hits give low values 0.969 | S. cerevisiae deletion strains, locus YBL105C, strain PKC1, hits give low values 0.962 | S. cerevisiae deletion strains, locus YBR135W, strain CKS1, hits give low values 0.974 | S. cerevisiae deletion strains, locus YBR136W, strain MEC1, hits give low values 0.947 | S. cerevisiae deletion strains, locus YBR160W, strain CDC28, hits give low values 0.975 | S. cerevisiae deletion strains, locus YDL017W, strain CDC7, hits give low values 0.965 | S. cerevisiae deletion strains, locus YDL028C, strain MPS1, hits give low values 0.975 | [1] 0.965 | S. cerevisiae deletion strains, locus YDL108W, strain KIN28, hits give low values 0.976 | S. cerevisiae deletion strains, locus YDL132W, strain cdc53, hits give low values 0.975 | S. cerevisiae deletion strains, locus YDL214C, strain PRR2, hits give low values 0.936 | S. cerevisiae deletion strains, locus YDR052C, strain DBF4, hits give low values 0.97 | S. cerevisiae deletion strains, locus YDR054C, strain cdc34, hits give low values 0.958 | S. cerevisiae deletion strains, locus YDR226W, strain ADK1, hits give low values 0.967 | S. cerevisiae deletion strains, locus YDR477W, strain SNF1, hits give low values 0.949 | S. cerevisiae deletion strains, locus YER123W, strain YCK3, hits give low values 0.939 | S. cerevisiae deletion strains, locus YER133W, strain GLC7, hits give low values 0.952 | S. cerevisiae deletion strains, locus YFL009W, strain cdc4, hits give low values 0.973 | S. cerevisiae deletion strains, locus YFL029C, strain CAK1, hits give low values 0.945 | S. cerevisiae deletion strains, locus YFR003C, strain YPI1, hits give low values 0.961 | S. cerevisiae deletion strains, locus YFR019W, strain FAB1, hits give low values 0.967 | S. cerevisiae deletion strains, locus YFR028C, strain CDC14, hits give low values 0.961 | S. cerevisiae deletion strains, locus YGR040W, strain KSS1, hits give low values 0.94 | S. cerevisiae deletion strains, locus YGR052W, strain FMP48, hits give low values 1.02 | S. cerevisiae deletion strains, locus YGR092W, strain DBF2, hits give low values 0.935 | [2] 0.887 | [3] 0.914 | S. cerevisiae deletion strains, locus YHR082C, strain KSP1, hits give low values 0.975 | S. cerevisiae deletion strains, locus YHR205W, strain SCH9, hits give low values 0.934 | S. cerevisiae deletion strains, locus YIL147C, strain SLN1, hits give low values 0.959 | [4] 0.941 | S. cerevisiae deletion strains, locus YJL128C, strain PBS2, hits give low values 0.943 | S. cerevisiae deletion strains, locus YJL157C, strain FAR1, hits give low values 0.968 | S. cerevisiae deletion strains, locus YJR016C, strain ILV3, hits give low values 0.966 | S. cerevisiae deletion strains, locus YJR066W, strain TOR1 (second series), hits give low values 0.901 | [5] 0.938 | S. cerevisiae deletion strains, locus YKL048C, strain ELM1, hits give low values 0.968 | S. cerevisiae deletion strains, locus YKL067W, strain YNK1, hits give low values 0.956 | S. cerevisiae deletion strains, locus YKL101W, strain HSL1, hits give low values 0.927 | S. cerevisiae deletion strains, locus YKL193C, strain SDS22, hits give low values 0.976 | S. cerevisiae deletion strains, locus YKL203C, strain TOR2, hits give low values 0.965 | [6] 0.889 | S. cerevisiae deletion strains, locus YLR133W, strain CKI1, hits give low values 0.948 | S. cerevisiae deletion strains, locus YLR403W, strain SFP1, hits give low values 0.929 | S. cerevisiae deletion strains, locus YML070W, strain DAK1, hits give low values 0.949 | S. cerevisiae deletion strains, locus YMR001C, strain CDC5, hits give low values 0.969 | S. cerevisiae deletion strains, locus YMR205C, strain PFK2 (second series), hits give low values 0.95 | S. cerevisiae deletion strains, locus YMR277W, strain FCP1, hits give low values 0.97 | S. cerevisiae deletion strains, locus YNL006W, strain LST8, hits give low values 0.988 | S. cerevisiae deletion strains, locus YNL020C, strain ARK1, hits give low values 0.939 | S. cerevisiae deletion strains, locus YNL161W, strain CBK1, hits give low values 0.962 | [7] 0.939 | S. cerevisiae deletion strains, locus YNL207W, strain RIO2, hits give low values 0.97 | S. cerevisiae deletion strains, locus YNL222W, strain SSU72, hits give low values 0.968 | S. cerevisiae deletion strains, locus YNL307C, strain MCK1 (second series), hits give low values 0.974 | S. cerevisiae deletion strains, locus YOL078W, strain AVO1, hits give low values 0.975 | S. cerevisiae deletion strains, locus YOL136C, strain PFK27, hits give low values 0.946 | S. cerevisiae deletion strains, locus YOR061W, strain CKA2, hits give low values 0.94 | S. cerevisiae deletion strains, locus YOR119C, strain RIO1, hits give low values 0.949 | [8] 0.918 | S. cerevisiae deletion strains, locus YOR329C, strain SCD5, hits give low values 0.97 | S. cerevisiae deletion strains, locus YPL031C, strain PHO85, hits give low values 0.932 | S. cerevisiae deletion strains, locus YPL153C, strain RAD53, hits give low values 0.958 | S. cerevisiae deletion strains, locus YPL204W, strain HRR25, hits give low values 0.948 | S. cerevisiae deletion strains, locus YPL209C, strain IPL1, hits give low values 0.975 | [9] 0.879 | S. cerevisiae deletion strains, locus YPR025C, strain CCL1, hits give low values 0.966 | S. cerevisiae deletion strains, locus YPR106W, strain ISR1, hits give low values 0.971 | S. cerevisiae deletion strains, locus YPR111W, strain DBF20, hits give low values 0.97 | S. cerevisiae deletion strains, strain NNK1, hits give low values 0.958 | S. cerevisiae deletion strains, strain TSCII, hits give low values 0.965

Cc1ncc(C[n+]2csc(CCO)c2C)c(=O)[nH]1
inactive: [2] 1.04 | [3] 1.05 | [4] 0.991 | [5] 0.984 | [6] 0.979 | [7] 0.976 | [8] 1.03 | [9] 1.05
